Compound activity deposited in PubChem BioAssay by National Center for Advancing Translational Sciences (NCATS).
CHX counter = counter-screen for Shiga toxin inhibitors: cycloheximide protein synthesis inhibition | actives 12% (n = 300,000) | AID 2314 | cell reporter, cycloheximide protein synthesis inhibition counterscreen | max response, %; in the data active = max response mostly above about 13%, no sharp cut-off; inactive = mostly below about 14%; note: read at 38.3 µM for the half of the compounds with a filed dose; 0% is about no effect
Shiga inhibitor = Shiga toxin inhibition; Vero cells, Shiga toxin protein synthesis inhibition reporter; inhibition, % at 38.7 µM; actives 9.2% (n = 290,000); AID 2315; in the data active = inhibition mostly above about 28%, no sharp cut-off; inactive = mostly below about 43%; note: 0% is about no effect
NS1 function inh = inhibitors of influenza NS1 protein function; Potency, µM (doses to about 46.1 µM), inactives show at the highest dose activity, positive = more growth; actives 0.4% (n = 270,000); AID 2326; calls by dose curve; note: potency is the fitted concentration of half-maximal effect; actives are rising curves; nearly all actives have a fitted effect of over 50% in size
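Growth recovery, yeast-based: influenza A NS1 expressed in S. cerevisiae causes slow growth, and suppressors are detected by OD600. The parent strain without NS1 is used as positive control.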
FBPA Giardia inh = Giardia lamblia aldolase inhibition. A8B2U2. purified Giardia FBPA. Potency, µM (top dose mostly 59.6 µM), for inactives: at the highest dose activity, negative = inhibition, usual class: inhibitors. actives 0.71% (n = 290,000). AID 2451; note: potency is the fitted concentration of half-maximal effect; % is set by controls: 0 for no effect and ±100 for the full control effect; nearly all actives have a fitted effect of over 55% in size
Target sequence (A8B2U2 whole entry, looked up): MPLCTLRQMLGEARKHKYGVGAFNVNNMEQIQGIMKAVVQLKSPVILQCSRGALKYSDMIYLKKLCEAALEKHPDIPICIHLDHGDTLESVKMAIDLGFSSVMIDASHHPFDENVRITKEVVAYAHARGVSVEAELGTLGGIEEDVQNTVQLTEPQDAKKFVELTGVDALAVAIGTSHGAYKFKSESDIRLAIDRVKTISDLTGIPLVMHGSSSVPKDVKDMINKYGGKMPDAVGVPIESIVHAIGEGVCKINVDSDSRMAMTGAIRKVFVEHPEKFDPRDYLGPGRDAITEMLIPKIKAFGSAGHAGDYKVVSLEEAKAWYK
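Giardia FBPA (40 nM reagent) was preincubated 10 min at RT with compound (up to 57.5 uM final), then substrate plus GAPDH/TPI/NAD/arsenate coupling system with diaphorase/resazurin was added; resorufin fluorescence (525/598 nm) was read after 20 min.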
Pf growth 96h = P. falciparum growth inhibition at 96 hours; AID 504834; Potency, µM (doses to about 28.7 µM), without a hit: top-dose activity change, negative = inhibition, usual class: inhibitors; actives 6.9% (n = 320,000); P. falciparum luciferase reporter growth, 96 h; note: potency is the fitted concentration of half-maximal effect; % is set by controls: 0 for no effect and ±100 for the full control effect
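Erythrocytes infected with luciferase-expressing P. falciparum were dispensed at 2% hematocrit and 0.05% parasitemia (final), then incubated with compounds 96 hours at 37 C in 5% CO2. Luminescence after detection reagent addition reported growth.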
Pf growth 48h = P. falciparum growth inhibition at 48 hours (one generation) | P. falciparum luciferase growth in erythrocytes, 48 h | Potency, µM (top dose mostly 28.7 µM), for the others: top-dose activity change, negative = inhibition, usual class: inhibitors | actives 5.9% (n = 310,000) | AID 504832; note: potency is the fitted concentration of half-maximal effect; % is set by controls: 0 for no effect and ±100 for the full control effect
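Luminescence readout; reporter = integrated firefly luciferase in P. falciparum. RBC culture at 2% hematocrit, 0.1% parasitemia final, 37 C/5% CO2; decreased signal taken as growth inhibition.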
An asterisk follows results filed as active; ? = inconclusive; · = not tested or not shown; + = active, no number; [ ] = another dose, or the depositor's remark. Only some compounds are listed: those with a hit (about 21% of all), similar ones and a draw of the others. Unless noted, calls come from the whole dose curve; as a rule, active = well fitted curve in the direction sought with a large enough effect; inconclusive = small, poorly fitted or top-dose-only effect, or another doubt; inactive = no such curve, though single readings can be large; an effect the other way counts as inactive or inconclusive.

SMILES | CHX counter | Shiga inhibitor | NS1 function inh | FBPA Giardia inh | Pf growth 96h | Pf growth 48h
CCn1c(=O)c(C(=O)NCc2ccccn2)c(O)c2ccccc21 | -0.4 | -5.6 | -153.8% | ? | 11.7µM* | -16.0%
N#C/C(=C/c1ccc(N2CCOCC2)o1)c1nc2ccccc2[nH]1 | 33.6* | 57.9* | 25.5% | ? | 8.4% | 100.8%
CCOc1cc(/C=C2\NC(=S)N(c3c(C)n(C)n(-c4ccccc4)c3=O)C2=O)ccc1O | -0.9 | -8.0 | 14.6% | -27.4% | 28.8% | 10.3%
CC(=O)NC1C(OC(=O)/C=C/c2ccccc2)OC(COC(C)=O)C(OC(C)=O)C1OC(C)=O (stereo not given) | -7.5 | -1.5 | -12.5% | · | ? | 2.3%
Cc1ccc(NC(=O)COC(=O)c2cc(=O)c3cc(F)ccc3o2)cc1 | · | · | · | · | 13.1% | 3.8%
O=C(Nc1ccc2ccccc2n1)c1ccc(Cl)cc1 | 49.7* | 67.3* | -1.4% | 5.2% | 241.0% | -11.6%
COc1ccc(NC2CCCN(C(=O)CN3CCOC3=O)C2)cc1 (stereo not given) | 37.9* | 62.0* | -11.4% | · | ? | 63.2%
CN(CCC#N)C(=O)c1cc2c(s1)-c1ccccc1SC2 | 51.7* | 80.6* | -1.7% | -6.2% | 165.1% | 152.6%
COc1ccc(C(=O)Nc2cc(Cl)ccc2OC(=O)c2ccc(OC)cc2)cc1 | 65.5* | 89.1* | -4.7% | -2.4% | -84.8% | -64.5%
Cc1c(NC(=O)c2c(F)cccc2F)c(=O)n(-c2ccccc2)n1C | -5.3 | -3.0 | -6.2% | 3.3% | -20.0% | 7.9%
O=C(CCCOc1ccccc1)NC1CCCc2ccccc21 (stereo not given) | 4.8 | 10.6 | -6.2% | -3.7% | 43.2% | -2.3%
Cc1ccc(-n2nnnc2-c2ccccc2)cc1 | 5.6 | -8.2 | · | 2.9% | 64.6% | -10.2%
CCC(=O)Nc1ccc(C(=O)COC(=O)c2nc3nccc(C)n3n2)cc1 | · | · | · | · | -13.0% | 15.4%
CCC(C)(C)C1CCC(NC(=O)c2ccc(S(=O)(=O)N3CCOCC3)cc2)CC1 (stereo not given) | · | · | · | · | 14.7µM* | 10.4µM*
O=C(NC1CCN(S(=O)(=O)c2ccc(Cl)c(F)c2)CC1)c1cccnc1 | -3.7 | 4.1 | 1.4% | · | 61.9% | -14.5%
Clc1ccc(/C=N/Nc2nnc(-c3ncc[nH]3)c3ccccc23)cc1 | 34.3* | 112.5* | 22.3% | 2.7% | 39.1% | 62.5%
COc1cc(C(c2c(C)[nH][nH]c2=O)c2c(C)[nH][nH]c2=O)ccc1OCc1ccc([N+](=O)[O-])cc1 | 24.9* | 51.7 | 13.2% | 2.0% | 146.1% | ?
CCN(CC)S(=O)(=O)c1ccc2oc(SCc3ccc(F)cc3)nc2c1 | 11.6* | 6.0 | -14.3% | -1.0% | ? | ?
C=C1C[C@@]23C[C@@]1(O)CC[C@@H]2[C@]12C=C[C@@H](O)[C@](C)(C(=O)O1)[C@@H]2[C@@H]3C(=O)O | · | · | · | 5.9% | · | ·
CCCCNC(=O)C1CC(=O)N(CCc2ccccc2)C1 (stereo not given) | -4.6 | 20.9 | · | 6.6% | -15.1% | 9.5%
COc1cccc(/C=C2\Oc3cc(OCC(=O)N4CCC[C@H]4C(=O)O)ccc3C2=O)c1 | -2.4 | 14.6 | ? | -14.0% | 0.0% | 25.7%
O=C(NC(=S)Nc1ccc(Br)cn1)c1cccnc1 | 28.1* | 30.0 | -3.3% | -9.8% | ? | ?
Cc1ccc(S(=O)(=O)Cn2nnnc2C(C(C)C)N2CCN(C(=O)c3ccco3)CC2)cc1 (stereo not given) | · | · | -3.6% | · | · | ·
O=C(CN1C(=O)NC2(CCCC2)C1=O)Nc1nc2c(F)cc(F)cc2s1 | · | · | · | · | 32.1% | 1.0%
COC(=O)c1ccc(/C=C(\C#N)C(=O)NC(C)c2ccccc2)cc1 (stereo not given) | -1.7 | -4.9 | -42.7% | 5.7% | ? | ?
SMILES | CHX counter | Shiga inhibitor | NS1 function inh | FBPA Giardia inh | Pf growth 96h | Pf growth 48h
COC(=O)Cn1cc(/C=N/NC(=O)COc2cccc3cccnc23)c2ccccc21 | 1.7 | -3.2 | 0.7% | 9.8% | 2.7% | -5.3%
CCOc1cccc(CN2CCCC(C(=O)c3cc(Cl)ccc3OC)C2)c1O (stereo not given) | -2.7 | -3.3 | 0.0% | 2.4% | -27.7% | 1.65µM*
C[C@H]1Cc2c(COc3ccccc3)nc3c(c2CO1)CN(S(=O)(=O)c1ccc2c(c1)OCCN2C)CC3 | · | · | · | 4.1%[12.9 µM] | · | ·
Cc1cc(C)n(-c2nc(NCCCN(C)C)c3c4c(sc3n2)CCCC4)n1 | -1.6 | -11.2 | 3.6% | -0.3% | -6.9% | 11.7µM*
CN(C)c1ccc(NC(=O)CCn2c(=S)oc3ccccc32)cc1 | 54.7* | 94.9* | · | 0.3% | 2.3% | 193.2%
COc1ccc(N2CCN(C(=O)c3cc(C)on3)CC2)cc1 | -3.1 | 1.3 | 6.5% | 10.0% | ? | 1.3%
CC[C@@]1(O)C(=O)COc2c1cc1n(c2=O)Cc2c-1nc1cccc(C(C)C)c1c2[Si](C)(C)C | · | · | · | -12.5% | · | ·
COc1ccc(C2/C=C\CN(S(=O)(=O)c3ccc(C)cc3)CC(=O)N2Cc2ccc(F)cc2)cc1 (stereo not given) | -1.8 | 2.4 | 10.2% | 0.8% | ? | ?
Cc1ccc(C2(c3ccccc3)NC(=O)N(CC(=O)NCc3ccco3)C2=O)cc1C (stereo not given) | · | · | · | · | 5.86µM* | ?
O=C(Nc1cccnc1)c1cc(-c2ccc(Br)cc2)on1 | 20.5* | 41.7* | -1.3% | 5.3% | 0.5% | 32.9%
Cc1ccc(NC(=O)Nc2cccc(C)n2)c(C)c1 | 36.4 | 20.0 | 3.6% | -0.5% | 90.0% | 73.7%
O=C(CSc1cn[nH]n1)Nc1ccc(Cl)cc1Cl | 7.8 | 32.6 | 0.7% | 14.9% | 26.1% | 7.8%
COCCNC(=O)c1ccc(NS(=O)(=O)c2ccc3[nH]c(=O)[nH]c3c2)cc1 | -1.0 | -11.6 | 8.1% | · | ? | 20.5%
COc1ccc(CCN2CCCC(CN(C)C(=O)c3ccoc3C)C2)cc1 (stereo not given) | 32.4* | 40.3* | -7.1% | · | ? | -7.2%
CCOC(=O)CSc1nc(C)c(C(C)=O)cc1C#N | 17.8* | 100.2* | -13.0% | -3.6% | ? | ?
COC(=O)c1cc2occc2n1CC(=O)Nc1ccc(C)cc1C | -2.4 | -8.3 | 3.5% | 0.7% | · | -12.0%
O=C(CC(c1ccccc1)c1ccccc1)Nc1ccncc1 | -1.9 | -6.8 | -78.2% | -0.7% | 10.4µM* | ?
CC(=O)OCC1C2CC[C@H]3C(OCc4ccc(F)cc4C(F)(F)F)OC[C@]4(C)[C@H]3C2=C(CN4C(=O)OC(C)(C)C)[C@H](C)C1COC(C)=O (stereo not given in full) | · | · | · | -4.0% | · | ·
Cn1c(=O)cc(OCC(=O)NCCCN2CCN(c3cccc(Cl)c3)CC2)c2ccccc21 | -4.1 | -17.4 | -1.4% | 1.5% | 11.7µM* | ?
O=C(/C=C/c1cccs1)Nc1nc(-c2ccccc2)cs1 | 40.0* | 62.7* | 13.5% | -11.9% | -29.4% | ?
COc1ccccc1C(=O)Nc1ccc2c(c1)nc(CCNC(=O)c1ccccc1)n2C | 21.8 | 21.0 | 4.3% | 1.0% | ? | ?
COCCNC(=O)c1ccc2c(=O)n(Cc3ccco3)c(SCC(=O)NC3CCCCC3)nc2c1 | -1.5 | -15.2 | 1.1% | 3.4% | ? | 0.1%
COC(=O)c1ccccc1NC(=S)N1CCN(c2ccccc2)CC1 | -7.7 | 1.6 | -1.0% | -13.3% | -5.3% | 14.5%[0.00184 µM]
C=CCNC(=S)NNC(=O)c1ccc(Br)cc1 | 6.7 | -2.9 | -1.6% | 3.3% | 9.1% | 32.6%
